Rows were chosen to be rich in hits. Some 11% of all compounds tested hit in one or more screens of this group.
USP17 block = blocks human USP17 ubiquitin-rhodamine cleavage; purified USP17, Ub-rhodamine cleavage fluorescence, 3 h; A8MUK1; 6.5% of 47,000 active; inhibition, % at 50 µM; AID 1645855
Target sequence (A8MUK1 whole entry, looked up): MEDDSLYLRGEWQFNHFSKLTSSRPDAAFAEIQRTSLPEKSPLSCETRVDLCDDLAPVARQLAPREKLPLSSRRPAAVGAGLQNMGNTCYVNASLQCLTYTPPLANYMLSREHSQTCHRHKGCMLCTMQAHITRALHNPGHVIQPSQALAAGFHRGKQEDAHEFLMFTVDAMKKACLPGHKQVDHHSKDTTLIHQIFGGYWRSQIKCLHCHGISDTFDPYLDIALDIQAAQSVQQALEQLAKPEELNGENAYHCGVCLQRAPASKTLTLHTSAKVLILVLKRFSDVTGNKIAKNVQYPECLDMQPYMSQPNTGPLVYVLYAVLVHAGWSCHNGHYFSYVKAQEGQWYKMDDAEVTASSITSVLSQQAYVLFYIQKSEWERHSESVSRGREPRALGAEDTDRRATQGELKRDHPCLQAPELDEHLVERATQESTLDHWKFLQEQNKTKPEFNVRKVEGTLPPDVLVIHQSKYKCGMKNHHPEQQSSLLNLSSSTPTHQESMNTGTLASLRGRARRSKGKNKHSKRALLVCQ
USP28 block = inhibitors of human USP28 deubiquitinase. Q96RU2. purified USP28, Ub-rhodamine cleavage fluorescence, 30 min. inhibition, % at 25 µM. 3% of 47,000 active. AID 1645857
USP30 inh = inhibitors of human USP30 deubiquitinase; Q70CQ3; purified USP30, Ub-rhodamine cleavage fluorescence; inhibition, % at 25 µM; 5.3% of 47,000 active
* hit, by the source's call; x = no result given. Rule as the data show it: active = inhibition above about 30%; inactive = the rest.

SMILES | USP17 block | USP28 block | USP30 inh
CN1[C@@H](CCC(=O)N2CCC(O)CC2)CNC(=O)[C@@H]2[C@H]1CCN2Cc1ncc[nH]1 | -61.4 | 12.1 | -19.1
O=C(O)CC1(c2ccc(F)cc2)C2CC3CC(C2)CC1C3 (configuration not stated) | 31.8* | 14.8 | 40.0*
CC(=O)c1ccc(NC(=O)COC(=O)c2c[nH]c3ccccc23)cc1 | 33.8* | x | x
CC(=O)Nc1ccc(S(=O)(=O)Nc2ccc(Nc3ccc(-n4cccn4)nn3)cc2)cc1 | 36.3* | -0.1 | 50.2*
COc1ccc2c(CNCCc3ccccc3)c(C(=O)O)n(Cc3ccc(F)cc3Cl)c2c1 | -9.6 | 21.3 | 30.4*
N#Cc1ccccc1Cn1c(=O)n(CCCCC(=O)NCc2ccco2)c(=O)c2ccccc21 | 51.2* | 1.9 | -16.3
CC1(C(N)=O)CN(C(=O)c2ccc3ncccc3c2)CCO1 (configuration not stated) | 0.3 | 2.4 | 5.6
CC1CCCN(c2nn3c(C(=O)NCc4ccccc4)cc(=O)nc3s2)C1 (configuration not stated) | -6.1 | -2.3 | 1.3
COc1ccccc1C(=O)NCc1csc(-c2ccccc2)n1 | -0.8 | 9.3 | 17.3
CC1CCC(NC(=O)C2(C)Cc3ccccc3C(=O)N2C2CCCCC2)CC1 (configuration not stated) | 13.9 | 9.2 | 30.2*
CCc1nc(-c2c(C)cc(C)nc2NC(=O)c2ccccc2C)no1 | 16.0 | 8.6 | 10.4
Cc1nc(C2CCN(C(=O)Cc3ccccc3)CC2)ncc1C(=O)NCc1ccc(F)cc1 | -7.9 | 1.8 | -2.9
Cc1cc(NC(=O)COc2cccc(C(F)(F)F)c2)no1 | 48.1* | 8.1 | 12.7
COc1ccc(NC(=O)COc2ccc(C(=O)c3ccc(F)cc3)cc2)c(OC)c1 | 9.6 | -0.6 | 9.3
CCOc1cc2[nH]c(=O)n(Cc3ccc(C(=O)NCCCN4CCC(C)CC4)cc3)c(=O)c2cc1OCC | 26.7 | 22.1 | 34.8*
COc1cc(-c2ccccn2)nc(C#N)c1SC | -5.9 | 4.3 | -14.8
O=C(c1n[nH]c2c1CCCC2)N1CCCC(c2ccncn2)C1 (configuration not stated) | -1.5 | -1.1 | -2.6
Cc1noc(-c2ccccc2NC(=O)c2ccc(Cl)c(Cl)c2)n1 | 6.4 | 3.0 | 18.7
COc1ccc(CCNC(=O)c2cnn(-c3ccc(F)cc3)c2C2CCNCC2)c(OC)c1 | -38.5 | 12.6 | 13.7
Cc1nn(Cc2ccccc2)c2sc(C(=O)Nc3nc4ccccc4[nH]3)cc12 | 66.6* | 27.1 | 44.3*
Cc1nc2cc(-c3nccn3C)nn2c(N(C)CCc2ccccn2)c1C | 8.0 | 4.5 | 15.0
COc1cc(C2CC(=O)Oc3n[nH]c(-c4ccccc4)c32)cc(OC)c1OC (configuration not stated) | 6.8 | 0.0 | 4.2
COc1ccc(NC(=O)c2ccnc(Nc3cccc(C)c3)c2)cc1 | -0.1 | 2.7 | 0.2
Cc1nc2c(C)cccn2c(=O)c1Cc1nnc(SCC(=O)NC(C)C)n1C | 15.5 | 13.1 | 22.7
Cc1nonc1COc1ccccc1C(=O)N1CCC[C@]2(C)NCCC[C@@H]12 | 0.3 | 1.8 | 1.0
SMILES | USP17 block | USP28 block | USP30 inh
CN1CCc2nc(NC(=O)COc3ccc(C#N)cc3)sc2C1 | 83.2* | 33.3* | 59.3*
Cc1nc(SCC(=O)c2ccc(Cl)cc2)c2oc3ccccc3c2n1 | -39.3 | -15.9 | -162.1
COc1ccc(-c2nc3ccccc3o2)cc1NC(=O)Cc1ccc(OC)c(OC)c1 | -48.5 | -24.5 | -63.5
CCn1c(=O)c2sccc2n2c(CCC(=O)NCCC3=CCCCC3)nnc12 | -2.8 | -6.5 | -2.1
Cc1cn2nc(N3CCC(C4CCCCCN4C(N)=O)CC3)sc2n1 (configuration not stated) | 12.0 | 6.2 | 10.1
CC(NC(=O)c1ccc2ccccc2n1)c1ccccc1 (configuration not stated) | 18.5 | 22.5 | 44.0*
O=C(COc1ccccc1)NCC1(N2CCOCC2)CCCCC1 | 9.0 | 9.9 | 16.9
N#Cc1ccc(Cn2nnc(-c3cccc(Cl)c3)n2)cc1 | 11.7 | 72.7* | 6.7
CCN1C[C@@]23CN(C(=O)c4cnccn4)C[C@@H](C[C@@H]2S1(=O)=O)O3 | 5.4 | x | x
O=C(Nc1cccc(Cl)c1Oc1ccc(S(=O)(=O)N2CCOCC2)cc1)C(F)(F)F | 1.2 | 8.0 | -5.7
COCCn1c(SCC(=O)N2CCCc3ccccc32)nnc1-c1c[nH]c2ccccc12 | -12.7 | -6.9 | 2.2
Cc1ccc(NC(=O)N2CCC3(CC2)NC(=O)C(CC(C)C)NC3=O)cc1 (configuration not stated) | 43.2* | 17.4 | 46.1*
Cc1ccc(C(=O)Nc2nnc3n2CCCS3)cc1 | -16.4 | 32.0* | -3.9
CC(NC(=O)c1ccccc1)c1nc(-c2ccc(S(=O)(=O)N3CCCCC3)cc2)no1 (configuration not stated) | 21.3 | 3.8 | 0.1
